Reference: PubChem BioAssay (NCATS)
Records with an inconclusive call do not appear. Activity calls are given as the source filed them. The call rests on the fitted dose curve; in most records, active means well fitted curve in the direction sought with a large enough effect; inconclusive means small, poorly fitted or top-dose-only effect, or another doubt; inactive means no such curve, though single readings can be large; an effect the other way counts as inactive or inconclusive.

What was measured:
[1] = Quantitative High-Throughput drug screen in 47 multiple myeloma cell lines against the NCATS MIPE library collection: KHM11_PLB cell viability assay (AID 1918962); further: nearly all actives have a fitted effect of over 35% in size; further: potency means the concentration at half of the fitted maximal effect
In short: (§1)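 Relative luminescence from CellTiter-Glo served as the viability signal, referenced to DMSO-treated (100%) and cell-free medium (0%) controls. Treatment lasted 48 hours at 37C with 500 cells per well.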

[2] = Quantitative High-Throughput drug screen in 47 multiple myeloma cell lines against the NCATS MIPE library collection: JIM3_ECACC cell viability assay (AID 1918963; further: nearly all actives have a fitted effect of over 35% in size; further: potency means the concentration at half of the fitted maximal effect)
In short: as §1

[3] = Quantitative High-Throughput drug screen in 47 multiple myeloma cell lines against the NCATS MIPE library collection: JIM1_ECACC cell viability assay (AID 1918964; further: potency means the concentration at half of the fitted maximal effect)
In short: (§2)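 Myeloma cells (500 per well) were exposed to MIPE 4.0 compounds by pin transfer and incubated 48 hours at 37C, 5% CO2. Viability was read as ATP by CellTiter-Glo luminescence, normalised to DMSO (100%) and media-only (0%) wells.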

[4] = Quantitative High-Throughput drug screen in 47 multiple myeloma cell lines against the NCATS MIPE library collection: INA6_PLB cell viability assay (AID 1918965; further: nearly all actives have a fitted effect of over 55% in size; further: potency means the concentration at half of the fitted maximal effect)
In short: as §1

[5] = Quantitative High-Throughput drug screen in 47 multiple myeloma cell lines against the NCATS MIPE library collection: ARD_JJKsccE7 cell viability assay (AID 1918929; further: potency means the concentration at half of the fitted maximal effect)
In short: as §2

[6] = Quantitative High-Throughput drug screen in 47 multiple myeloma cell lines against the NCATS MIPE library collection: Karpas417_ECACC cell viability assay (AID 1918961); conditions: Karpas417 myeloma viability, CellTiter-Glo ATP luminescence, 48 h; viability (% of DMSO): at 45.8 µM (top of the series)
In short: as §1

[7] = Quantitative High-Throughput drug screen in 47 multiple myeloma cell lines against the NCATS MIPE library collection: JJN3_DSMZ cell viability assay (AID 1918966; further: nearly all actives have a fitted effect of over 50% in size; further: potency means the concentration at half of the fitted maximal effect)
In short: as §2

[8] = Quantitative High-Throughput drug screen in 47 multiple myeloma cell lines against the NCATS MIPE library collection: Karpas620_DSMZ cell viability assay (AID 1918959); further: nearly all actives have a fitted effect of over 30% in size; further: potency means the concentration at half of the fitted maximal effect
In short: as §1

[9] = Quantitative High-Throughput drug screen in 47 multiple myeloma cell lines against the NCATS MIPE library collection: KMM1_JCRB cell viability assay (AID 1918960); further: nearly all actives have a fitted effect of over 30% in size; further: potency means the concentration at half of the fitted maximal effect
In short: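 500 cells/well; MIPE 4.0 library pinned in; 48 h, 37 °C, 5% CO2; CellTiter-Glo ATP luminescence. Controls: DMSO = 100% viability, medium only = 0%.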

Measured: Potency

Nc1nc(Cl)nc2c1ncn2[C@H]1C[C@H](O)[C@@H](CO)O1
active: [1] 1.05 µM | [2] 0.526 µM | [3] 2.35 µM | [4] 0.935 µM

O=c1oc2cc(O)ccc2s1
inactive: [2]

Cc1cccc(CN2CCN(C(c3ccccc3)c3ccc(Cl)cc3)CC2)c1 (configuration not stated)
inactive: [6] | [3]
active: [5] 26.4 µM | [4] 16.6 µM | [7] 23.5 µM

O=C1c2ccccc2-c2n[nH]c3cccc1c23
inactive: [8] | [2]
active: [5] 1.18 µM | [4] 20.9 µM

CC(C)c1ccc2c(c1)c(SC(C)(C)C)c(CC(C)(C)C(=O)O)n2Cc1ccc(Cl)cc1
inactive: [8] | [9] | [1] | [3]

O=C(O)c1cn(-c2ccc(F)cc2)c2cc(N3CCNCC3)c(F)cc2c1=O
inactive: [5] | [9] | [2] | [3] | [4]

CCc1nc(N)nc(N)c1-c1ccc(Cl)cc1
inactive: [8] | [1] | [3]
active: [2] 2.35 µM | [4] 10.5 µM

COc1cc2nc(N3CCN(C(=O)C4CCCO4)CC3)nc(N)c2cc1OC (configuration not stated)
inactive: [8] | [1] | [2] | [4]

Cc1c(C(=O)NN2CCCCC2)nn(-c2ccc(Cl)cc2Cl)c1-c1ccc(Cl)cc1
active: [5] 16.6 µM | [8] 20.9 µM | [9] 23.5 µM | [2] 23.5 µM | [3] 11.8 µM

Cc1ccc(Nc2nccc(N(C)c3ccc4c(C)n(C)nc4c3)n2)cc1S(N)(=O)=O
active: [5] 16.6 µM | [9] 14.8 µM | [4] 3.72 µM

Cc1nccn1CC1CCc2c(c3ccccc3n2C)C1=O (configuration not stated)
inactive: [5] | [9] | [7]

COc1c(O)cc2c(c1O)[C@@H]1O[C@H](CO)[C@@H](O)[C@H](O)[C@H]1OC2=O
inactive: [8] | [9] | [6] | [1] | [2] | [3]

Oc1ccc(-c2nc(-c3ccc(F)cc3)c(-c3ccncc3)[nH]2)cc1
active: [2] 14.8 µM | [4] 14.8 µM | [7] 9.35 µM
inactive: [5] | [8] | [9]

CCCOc1ccc2nc(NC(=O)OC)[nH]c2c1
active: [5] 0.001 µM | [2] 0.0066 µM | [4] 0.0105 µM

Clc1ccc2c(N3CCN(CCCN4CCN(c5ccnc6cc(Cl)ccc56)CC4)CC3)ccnc2c1
inactive: [5] | [8] | [9] | [2] | [4] | [7]

CC1=C(C)C(=O)C(C(CCCCCC(=O)O)c2ccccc2)=C(C)C1=O (configuration not stated)
inactive: [8]

OC(CN1CCN(c2cccc(Cl)c2)CC1)C(c1ccccc1)c1ccccc1 (configuration not stated)
inactive: [5] | [9] | [2]

Cc1cc2cc3c(C)cc(=O)oc3c(C)c2o1
active: [8] 23.5 µM

Cc1nc(Nc2ncc(C(=O)Nc3c(C)cccc3Cl)s2)cc(N2CCN(CCO)CC2)n1
active: [5] 2.35 µM | [8] 16.6 µM | [9] 1.05 µM | [4] 0.0833 µM | [7] 3.32 µM

Clc1ccc(C(Cn2ccnc2)OCc2ccc(Sc3ccccc3)cc2)c(Cl)c1 (configuration not stated)
active: [5] 26.4 µM | [8] 18.7 µM | [9] 20.9 µM | [3] 20.9 µM | [4] 26.4 µM

COCCCN1CCC(NC(=O)c2cc(Cl)c(N)c3c2OCC3)CC1
active: [5] 20.9 µM | [9] 20.9 µM | [2] 18.7 µM | [3] 16.6 µM | [4] 18.7 µM

CC(C)Oc1ccc2c(=O)c(-c3ccccc3)coc2c1
inactive: [5] | [1] | [2] | [3]

CCN(CC)CCOc1ccc(Cc2ccccc2)cc1
active: [8] 14.8 µM
inactive: [1] | [2]

Cc1cccc(C)c1OCC(=O)N[C@@H](Cc1ccccc1)[C@@H](O)C[C@H](Cc1ccccc1)NC(=O)[C@H](C(C)C)N1CCCNC1=O
active: [5] 5.9 µM | [9] 6.62 µM | [2] 20.9 µM
inactive: [1]

COc1cc(C(C)=O)ccc1OCCCN1CCC(c2noc3cc(F)ccc23)CC1
active: [4] 14.8 µM
inactive: [2]

O=C(O)c1cccc(-c2noc(-c3ccccc3F)n2)c1
inactive: [8] | [9] | [2] | [3]
active: [5] 14.8 µM | [4] 23.5 µM

CC(C)c1ccc2oc3nc(N)c(C(=O)O)cc3c(=O)c2c1
inactive: [5] | [8] | [2] | [3] | [4]

Cc1cc(Cl)ccc1OCCCC(=O)NO
active: [5] 20.9 µM | [1] 11.8 µM | [2] 9.35 µM | [4] 7.43 µM | [7] 0.372 µM

O=c1ccc2ccc(O)c(O)c2o1
inactive: [5]
active: [8] 23.5 µM | [1] 11.8 µM

O=C(CS(=O)Cc1ccco1)NCC=CCOc1cc(CN2CCCCC2)ccn1 (configuration not stated)
inactive: [5] | [9] | [2] | [3]

CCOC(=O)C1=C(O)C(=O)N(Cc2ccccc2)C1
inactive: [5] | [8] | [9] | [2] | [4]

COC(=O)C1=C(C)NC(C)=C(C(=O)OCCCN2CCC(c3ccccc3)(c3ccccc3)CC2)C1c1cccc([N+](=O)[O-])c1 (configuration not stated)
inactive: [5] | [8] | [1] | [2]

CC(=O)N1CCN(c2ccc(OC[C@H]3CO[C@](Cn4ccnc4)(c4ccc(Cl)cc4Cl)O3)cc2)CC1
active: [8] 5.26 µM | [9] 5.26 µM | [2] 11.8 µM
inactive: [3]

CC(C)c1nc(CN(C)C(=O)N[C@H](C(=O)N[C@@H](Cc2ccccc2)C[C@H](O)[C@H](Cc2ccccc2)NC(=O)OCc2cncs2)C(C)C)cs1
inactive: [8] | [9] | [6]

C=CCc1cc(OC)c(O)c(C(=O)NCCO)c1
inactive: [8] | [9] | [6] | [1] | [2] | [4]
